Measurements from article PMC4336329 (PLoS ONE, 2015).
The campaign covered roughly 310,000 compounds. About 14,000 (4.5%) showed an effect of 50% or more. The effect is printed as a negative number. The full list was thinned out, with strong results kept by preference.

Target: human ether-à-go-go-related gene (hERG) potassium channel (human, UniProt Q12809)
Assay: primary screen, population patch clamp on CHO cells stably expressing hERG; higher = less effect of the substance
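Note: peak tail current of the secondary pulse compared with the same well before compound.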

Sequence of human ether-à-go-go-related gene (hERG) potassium channel (Q12809 whole entry, looked up): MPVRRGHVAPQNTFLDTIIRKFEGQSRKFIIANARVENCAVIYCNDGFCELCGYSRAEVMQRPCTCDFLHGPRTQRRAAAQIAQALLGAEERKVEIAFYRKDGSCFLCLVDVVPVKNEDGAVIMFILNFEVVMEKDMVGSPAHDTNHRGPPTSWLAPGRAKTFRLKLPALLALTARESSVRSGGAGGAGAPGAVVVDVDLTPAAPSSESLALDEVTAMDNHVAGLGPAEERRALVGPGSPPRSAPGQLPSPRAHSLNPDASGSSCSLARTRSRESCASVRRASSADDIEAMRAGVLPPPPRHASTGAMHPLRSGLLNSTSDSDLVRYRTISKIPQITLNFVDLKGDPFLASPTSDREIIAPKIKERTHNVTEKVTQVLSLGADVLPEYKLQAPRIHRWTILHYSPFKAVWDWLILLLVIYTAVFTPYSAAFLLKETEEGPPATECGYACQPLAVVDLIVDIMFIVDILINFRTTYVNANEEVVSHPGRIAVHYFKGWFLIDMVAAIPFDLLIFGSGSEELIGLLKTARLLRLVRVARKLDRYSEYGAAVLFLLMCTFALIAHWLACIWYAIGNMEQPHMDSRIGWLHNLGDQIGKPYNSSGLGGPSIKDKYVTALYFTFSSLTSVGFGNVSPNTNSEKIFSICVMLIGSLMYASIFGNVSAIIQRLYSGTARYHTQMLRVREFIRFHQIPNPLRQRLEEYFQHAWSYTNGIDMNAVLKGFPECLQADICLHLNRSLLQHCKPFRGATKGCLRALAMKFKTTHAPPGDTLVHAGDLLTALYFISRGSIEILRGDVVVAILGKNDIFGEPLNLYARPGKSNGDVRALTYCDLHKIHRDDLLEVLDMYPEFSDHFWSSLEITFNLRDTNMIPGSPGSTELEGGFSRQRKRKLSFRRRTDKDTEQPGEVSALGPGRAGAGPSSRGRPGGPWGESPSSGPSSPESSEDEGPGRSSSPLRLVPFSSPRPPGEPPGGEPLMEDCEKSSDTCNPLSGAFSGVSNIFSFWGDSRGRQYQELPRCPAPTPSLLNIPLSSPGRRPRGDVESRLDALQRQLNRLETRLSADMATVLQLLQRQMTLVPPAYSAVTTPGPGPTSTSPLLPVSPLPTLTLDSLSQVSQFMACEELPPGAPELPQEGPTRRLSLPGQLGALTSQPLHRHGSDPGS

| Structure (SMILES) | hERG current change (%, negative = inhibition) at 10uM |
| --- | --- |
| CNC(=O)c1ccc(OCc2ccccc2)c(OC)c1 | 3.11% |
| COc1ccc(CNc2cc([N+](=O)[O-])ccc2OC)cc1 | -1.02% |
| COc1cccc(C(=O)NCCS(=O)(=O)NCc2ccc(Cl)cc2)c1 | -36.5% |
| CCN1CCN(CC(=O)Nc2cc(C(F)(F)F)ccc2OCCOC)CC1.O=C(O)C(=O)O | -75.4% |
| CN1CCN(c2ccc(NC(=O)CSc3ccccc3)cc2F)CC1 | -68.4% |
| Clc1ccc(Cn2ncc3c(N4CCCCC4)ncnc32)cc1 | -14.4% |
| CCN(CC1CCCN(CCc2cccc(F)c2)C1)C(=O)c1ccc(CSC)o1 (stereo not drawn) | -74.5% |
| CCOc1ccccc1C1CC(c2cccc(NS(C)(=O)=O)c2)=NN1C(=O)c1ccccc1 (stereo not drawn) | -38.1% |
| COc1ccc(CCC(C)NCCc2ccccc2)cc1 (stereo not drawn) | -29.6% |
| CCOCCCNCc1cccc(OC)c1.O=C(O)C(=O)O | 3.11% |
| COc1ccc(OC)c2c1C(=O)C(Cl)=C(Cl)C2=O | 13.4% |
| CCOC(=O)c1c(NC(=O)CSc2nnnn2-c2ccccc2)sc2c1CC(C)(C)NC2(C)C | -64.3% |
| CCOc1ccccc1NC(=O)c1sc2nc(C)nc(N3CCOCC3)c2c1C | -14.4% |
| CCCCN(CC(=O)NC(C)(C)C)C(=O)C(=O)Nc1ccc2c(c1)OCCO2 | -0.704% |
| COc1ccccc1N1CCN(C(=O)CN(c2ccc(C)c(C)c2)S(C)(=O)=O)CC1 | -6.02% |
| Nc1nc(NCCCN2CCOCC2)nc(Nc2ccc(F)cc2)c1[N+](=O)[O-] | -58.6% |
| CCOC(=O)C1CCN(S(=O)(=O)c2c(C)noc2C)CC1 | -37.9% |
| Clc1ccc(OCC#CCN2CCCCCC2)cc1.O=C(O)C(=O)O | -34.7% |
| COc1ccc2c(c1)c(=O)c(C(=O)c1ccccc1)cn2Cc1ccccc1 | -71.8% |

| Structure (SMILES) | hERG current change (%, negative = inhibition) at 10uM |
| --- | --- |
| COc1ccc(C)cc1NC(=O)C(C)N1CCOCC1.Cl (stereo not drawn) | 9.06% |
| COCCCn1cnc2c(c1=O)c1nc3ccccc3nc1n2-c1ccccc1 | -56.6% |
| COC(=O)c1ccc(N2C(=O)CC(N3CCN(c4ccccc4)CC3)C2=O)cc1 (stereo not drawn) | 11.1% |
| Cn1c(SCC(=O)Nc2ccc(Cl)cn2)nnc1C1CC1 | -3.25% |
| Cc1ccc(C2=NN(CCC(=O)NCCC(C)C)C(=O)CC2)cc1 | -24.5% |
| COCCN1C(=O)C(=O)/C(=C(/O)c2ccc(S(=O)(=O)N3CCCCC3)cc2)C1c1ccc(OC)c(OC)c1 (stereo not drawn) | 8.21% |
| Cc1c(Cl)cccc1NC(=O)CNC(=O)c1ccc(F)cc1 | 27.4% |
| COc1ccc(C(=O)c2cnc[nH]2)cc1OC | 10.9% |
| O=C(C1CC(=O)N(c2ccccc2)C1)N1CCC(c2nc3ccccc3[nH]2)CC1 (stereo not drawn) | 9.08% |
| Cc1cccc(CCN(Cc2cc3cccc(C)c3[nH]c2=O)C(=O)N2CCOCC2)c1 | -29.4% |
| COc1ccc(C(=O)COC(=O)CNC(=O)c2ccc(OC)cc2)cc1 | -52.6% |
| Cc1ccc(Nc2cc(C)nc3nc(C)nn23)c(C)c1 | 9.08% |
| Cc1ccc(S(=O)(=O)N2CCCCC2)cc1NC(=O)Cn1c(=O)cnc2ccccc21 | 9.61% |
| Cn1cccc1/C=C1\SC(=S)N(NC(=O)c2ccccc2Cl)C1=O | 1.91% |
| COc1ccc(C(CNC(=O)COc2ccccc2)N2CCCCC2)cc1 (stereo not drawn) | -29.3% |
| CO/N=C(\Cn1ncc(N2CCOCC2)c(Br)c1=O)c1ccc(Cl)cc1 | -19.7% |
| Cc1c(C(=O)N2CCN(c3ccc([N+](=O)[O-])cc3)CC2)oc2ccccc12 | -72.8% |
| COc1ccc(OC(C)c2nnc(N)s2)cc1 (stereo not drawn) | -71.4% |
| Cc1ccc(CNC(=O)CSc2nc3c(sc4ccccc43)c(=O)n2CCCN2CCCC2)cc1 | -82.8% |

| Structure (SMILES) | hERG current change (%, negative = inhibition) at 10uM |
| --- | --- |
| CC(=O)N1CCN(Cc2nc3cc(NC(=O)c4ccccc4Cl)ccc3n2C)CC1 | -20.8% |
| COc1ccc(C(=O)N/N=C/c2ccc(OC)c(COc3ccc(F)cc3F)c2)cc1 | 3.74% |
| CC1=NN(c2ccccc2)C(=O)C1/C=C1\C(=O)NC(=O)N(c2cc(C)cc(C)c2)C1=O (stereo not drawn) | 6.47% |
| CCOc1ccc2nc(NC(=O)Cn3cnc4c3c(=O)n(C)c(=O)n4C)sc2c1 | -41.9% |
| CSc1nnc(C)c(/C=C/NOCc2cccc(F)c2)n1 | 4.03% |
| CC(C)OCC(O)CN1CCC(Cc2ccccc2)CC1.Cl (stereo not drawn) | -56.9% |
| CC(NC(=O)NC1CCCCC1)C(c1cccs1)N1CCN(c2ccccc2)CC1 (stereo not drawn) | -48.6% |
| CCN(CC)CCCN(Cc1cc2cc(OC)c(OC)cc2[nH]c1=O)C(=O)Nc1ccccc1 | -13.8% |
| COc1ccc(C(=O)NCC(=O)OCC(=O)N2N=C(c3ccc(Cl)cc3)CC2c2ccco2)cc1OC (stereo not drawn) | -5.57% |
| COc1ccccc1N1CCN(C(=O)CN2C(=O)C3CCCCC3C2=O)CC1 (stereo not drawn) | 22.7% |
| COc1cc(-c2nc(=S)[nH][nH]2)cc(OC)c1OC | 5.94% |
| Cc1cc(C)n(-c2ccc(S(=O)(=O)N3CCOCC3)cc2[N+](=O)[O-])n1 | -10.9% |
| CC(=O)c1c(C)[nH]c(C(=O)OCC(=O)N2CC(C)OC(C)C2)c1C (stereo not drawn) | 20.7% |
| O=C(Nc1ccnn1C1CCN(Cc2ccn[nH]2)CC1)c1ccccc1 | -18.2% |
| O=C(CSc1nnc(-c2ccncc2)n1-c1ccccc1)NC1CC1 | 4.69% |
| O=C(CS(=O)(=O)c1c[nH]c2ccccc12)Nc1ccc(F)cc1 | -21.8% |
| CC(Sc1nc2ccccc2c(=O)n1CC1CCCO1)C(=O)N(C)c1ccccc1 (stereo not drawn) | -41.6% |
| Cc1cccc(C(=O)NCCN(C)C)c1.Cl | 8.43% |
| Cc1ccc(N2CCN(CCCN3C(=O)C4CCCN4C3=O)CC2)cc1.Cl (stereo not drawn) | -7.45% |
